{
  "source": "PubChem BioAssay AID1813",
  "about": "(Broad Institute, 2009)",
  "note": "The whole screen tested about 300,000 compounds, of which about 2,500 (0.83%) were called active. The list comes from a sample in which actives are over-represented; it also holds similar structures and randomly drawn compounds. Unmarked numbers belong to inactive results. Cut-off read from the data, not from the text of the source: active = inhibition above about 60%; inconclusive = no clear call, values can overlap the other calls; inactive = below that.",
  "data": [
    {"experiment": "MLPCN primary screen, SNCA 5' untranslated region (AID 1813);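 note: H4 neuroglioblastoma cells stably carrying SNCA 5'UTR luciferase fusion; 0% = DMSO wells and 100% = positive control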", "settings": "alpha-synuclein 5'UTR reporter, inhibitor activity; active compounds read high; tested at 7.5 µM", "values": [
      {"smiles": "COCCN1C(=O)C(=O)/C(=C(/O)c2ccc(S(=O)(=O)N3CCOCC3)cc2)C1c1ccc(OC)c(OC)c1", "note": "(configuration not stated)", "inhibition": "0.0342%"},
      {"smiles": "CC(C)C(NS(=O)(=O)c1cccs1)C(=O)Nc1nc(C(C)(C)C)cs1", "note": "(configuration not stated)", "inhibition": "24.5%"},
      {"smiles": "CCOc1ccc(CC(=O)NCCS(=O)(=O)N2CCN(c3ccccc3)CC2)cc1", "inhibition": "13.9%"},
      {"smiles": "COc1cc(SC)ccc1C(=O)Nc1cc(C)ccn1", "inhibition": "-8.42%"},
      {"smiles": "COc1ccccc1N=Cc1c(O)c2ccccc2oc1=O", "inhibition": "3.79%"},
      {"smiles": "COc1cc(N=Cc2c(O)[nH]c3ccccc23)cc(OC)c1OC", "inhibition": "81% (active)"},
      {"smiles": "O=c1c2cc(-c3ccccc3)sc2nc2n1N=C(c1cccs1)CS2", "inhibition": "-105%"},
      {"smiles": "Brc1ccc2c(c1)[C@H]1OCC[C@H]1[C@@H](c1cccs1)N2", "inhibition": "72.2% (active)"},
      {"smiles": "O=C1CCCc2c1[nH]c1ccc(Br)cc21", "inhibition": "89% (active)"},
      {"smiles": "CCN1CCN(CC(=O)c2cc(OC)c(OC)c(OC)c2)CC1", "inhibition": "-44%"},
      {"smiles": "CCOC(=O)c1ccc(NC(=O)c2c(N)n(C)c(=O)[nH]c2=O)cc1", "inhibition": "-15.4%"},
      {"smiles": "O=C(O)c1cc2c(cc1NC(=O)c1c(F)cccc1Cl)OCCCO2", "inhibition": "23.8%"},
      {"smiles": "COC(=O)C1=C(C)NC(=O)CC1c1ccccc1OC", "note": "(configuration not stated)", "inhibition": "2.02%"},
      {"smiles": "CC1(C(=O)N/N=C/c2cc3c(cc2Br)OCO3)CC1(Br)Br", "note": "(configuration not stated)", "inhibition": "4.98%"},
      {"smiles": "COC(=O)Cc1csc(/N=C/c2c(O)n(-c3cccc(C(F)(F)F)c3)c(=O)c3ccccc23)n1", "inhibition": "81.8% (active)"},
      {"smiles": "CCOC(=O)N1CCN(S(=O)(=O)c2ccc(Br)cc2)CC1", "inhibition": "-14.3%"},
      {"smiles": "Cc1n[nH]c(=O)c2c(NC(=O)CSc3ccccc3F)oc(C)c12", "inhibition": "-9.19%"},
      {"smiles": "O=C(Nc1ccc(NC(=O)c2ccccc2F)cc1)c1ccccc1F", "inhibition": "-42.3%"},
      {"smiles": "CSc1nc(-c2ccccc2)nc(C(Cl)Cl)n1", "inhibition": "114% (active)"},
      {"smiles": "CC(=O)c1ccc(NC(=O)CCc2nnc3ccc(NCc4ccco4)nn23)cc1", "inhibition": "-95.3%"},
      {"smiles": "Cc1cc(OC(=O)c2ccccc2Cl)ccc1N1C(=O)CCC1=O", "inhibition": "-3.87%"},
      {"smiles": "O=S(=O)(c1ccc(Br)cc1)N1CCC(c2nc3ccccc3[nH]2)CC1", "inhibition": "78.3% (active)"},
      {"smiles": "Cc1cccc2cc3c(N)c(C(=O)N4CCCc5ccccc54)sc3nc12", "inhibition": "85.2% (active)"},
      {"smiles": "CCCCCN(C(=O)NC(=O)Nc1ccccc1C)S(C)(=O)=O", "inhibition": "-36.2%"},
      {"smiles": "O=C(NCCCCCCCCCNC(=O)C(F)(F)F)C(F)(F)F", "inhibition": "9.8%"},
      {"smiles": "COc1ccc2c(c1)CCc1cn3ncc(C#N)c3nc1-2", "inhibition": "68.1% (active)"},
      {"smiles": "COc1cccc(Oc2ccc(N)cc2)c1", "inhibition": "5.65%"},
      {"smiles": "O=C(CN1C(=O)C2C3C=CC(C3)C2C1=O)NCCc1ccccc1Cl", "note": "(configuration not stated)", "inhibition": "-1.36%"},
      {"smiles": "CCCCN(C(=O)c1ccc(C)o1)c1c(N)n(CCCC)c(=O)[nH]c1=O", "inhibition": "11.8%"},
      {"smiles": "CCOc1cccc(/C=C/c2ccc3ccccc3n2)c1OC(C)=O", "inhibition": "49.2%"},
      {"smiles": "O=C(CCN1C(=O)c2ccncc2C1=O)Nc1cc(F)ccc1F", "inhibition": "10.3%"},
      {"smiles": "O=C(C1CCCO1)N1CCC(c2nc3ccccc3[nH]2)CC1", "note": "(configuration not stated)", "inhibition": "-15.4%"},
      {"smiles": "Cc1ccc(-c2cn3cc([N+](=O)[O-])ccc3n2)cc1", "inhibition": "22.1%"},
      {"smiles": "Nc1nc(Nc2ccccc2F)nc(NC2CCCCC2)c1[N+](=O)[O-]", "inhibition": "30.2%"},
      {"smiles": "Cc1cc(NC(=O)C(C)N2C(=O)c3ccccc3S2(=O)=O)no1", "note": "(configuration not stated)", "inhibition": "-18.2%"},
      {"smiles": "Cc1ccc(C(=O)NCCNC(=O)c2cnccn2)cc1", "inhibition": "-3.06%"},
      {"smiles": "O=C(NCC(=O)N(c1ccccc1)C(C(=O)NCC1CCCO1)c1ccccc1)c1cccs1", "note": "(configuration not stated)", "inhibition": "15.4%"},
      {"smiles": "COc1cc2c(cc1OC)C(c1ccncc1)CC(=O)N2", "note": "(configuration not stated)", "inhibition": "21.6%"},
      {"smiles": "Cc1ccc(-c2cc(=O)c3ccc(Cl)cc3[nH]2)cc1", "inhibition": "-19.2%"},
      {"smiles": "CN(C)c1nc(N)nc(CSc2nnnn2-c2cccc3ccccc23)n1", "inhibition": "68.9% (active)"},
      {"smiles": "COc1ccc(NC(=O)/C(Cl)=C(/Cl)S(=O)Cc2ccc(C)cc2)cn1", "note": "(configuration not stated)", "inhibition": "106% (active)"},
      {"smiles": "COc1ccc(CCNC(=O)CN(C)S(=O)(=O)c2ccc3nc(C)sc3c2)cc1OC", "inhibition": "-0.864%"},
      {"smiles": "CCOc1cc(N2CCOCC2)c(OCC)cc1NC(=O)COc1cccc(Cl)c1", "inhibition": "9.4%"},
      {"smiles": "CCCc1nc(N2CCN(C)CC2)c2sc(=S)n(-c3ccccc3)c2n1", "inhibition": "2.12%"},
      {"smiles": "COc1ccc(C2CC(=O)Nc3cc(C)c(C)cc32)c(OC)c1OC", "note": "(configuration not stated)", "inhibition": "22.4%"},
      {"smiles": "CSc1ncc(Sc2ccccc2)c(C(=O)O)n1", "inhibition": "9.17%"},
      {"smiles": "COC(=O)Cc1[nH]n(-c2nc3ccccc3s2)c(=O)c1C(C)=Nc1ccc(OC)cc1", "inhibition": "68.9% (active)"},
      {"smiles": "CCn1nc(C)c(NC(=O)/C=C/c2ccc(OC)c(COc3ccc(Br)cc3)c2)c1C", "inhibition": "61.8% (active)"},
      {"smiles": "Cc1ccc(-c2nc(-c3ccncc3)no2)c(C)c1", "inhibition": "-108%"},
      {"smiles": "CCN(CC)CCOc1ccc2c(c1)C(=NNC(=O)c1ccccn1)c1cc(OCCN(CC)CC)ccc1-2", "inhibition": "109% (active)"},
      {"smiles": "O=C(CN1CCOCC1)Nc1cccc([N+](=O)[O-])c1", "inhibition": "1.99%"},
      {"smiles": "CC(C)(C)c1ccc(Oc2ccc(N)cc2)cc1", "inhibition": "112% (active)"},
      {"smiles": "Cn1c(Cc2cccs2)nnc1SCC(=O)Nc1ccccc1", "inhibition": "11%"},
      {"smiles": "COc1ccc(NS(=O)(=O)c2cc3c(cc2C)N(C(C)=O)CCO3)cc1", "inhibition": "11.8%"},
      {"smiles": "COc1ccccc1NC(=O)C1=C(C)Nc2nc3ccccc3n2C1c1cccs1", "note": "(configuration not stated)", "inhibition": "106% (active)"},
      {"smiles": "Cc1ccc(CS(=O)(=O)c2ncc(Cl)c(C(=O)Nc3nnc(C)s3)n2)cc1", "inhibition": "-37.4%"},
      {"smiles": "CCC1=C(OC(=O)N(CC)CC)N2C(=O)OC(=NCCc3c[nH]c4ccccc34)[C@]2(C)[C@H]2C1=CC[C@H]1C(=O)N(CC)C(=O)[C@H]12", "inhibition": "-3.3%"},
      {"smiles": "COC(=O)C1=C(C)N(c2ccc(C)cc2)/C(=C/c2ccc(O)cc2)C1=O", "inhibition": "-12.4%"},
      {"smiles": "CN1C(=O)/C(=C/c2ccc(C(=O)NC3CCCC3)cc2)Oc2ccccc21", "inhibition": "-48%"},
      {"smiles": "CC(C)CCn1c(=O)c2c(nc3n2CCCN3Cc2ccccc2)n(C)c1=O", "inhibition": "23.1%"},
      {"smiles": "Cc1ccccc1NC(=O)CCNS(=O)(=O)c1ccc2[nH]c(=O)oc2c1", "inhibition": "6.01%"},
      {"smiles": "CCN(CC)S(=O)(=O)c1ccc(-c2cn3ccc(C)cc3n2)cc1", "inhibition": "-169%"},
      {"smiles": "C/C(=N\\NC(=O)Cc1ccc(F)cc1)c1ccc(F)cc1", "inhibition": "20.6%"},
      {"smiles": "Oc1cccc(/C=N/Nc2ccc(Cl)nn2)c1O", "inhibition": "-6.82%"},
      {"smiles": "CC(C)n1c(CN2CCN(Cc3ccccc3)CC2)nc2ccccc21", "inhibition": "9.23%"},
      {"smiles": "COc1ccc(C(=O)NCC2CCCN2S(=O)(=O)c2cccs2)cc1OC", "note": "(configuration not stated)", "inhibition": "19.5%"},
      {"smiles": "CCOc1ccc(C2C(C(=O)NC)=C(C)Nc3nc4ccccc4n32)cc1OC", "note": "(configuration not stated)", "inhibition": "10.1%"},
      {"smiles": "COc1cccc(/C=N/Nc2ncc(C(F)(F)F)cc2Cl)c1O", "inhibition": "76.7% (active)"},
      {"smiles": "Cc1ccc2[nH]c(=O)c(CN(C)S(=O)(=O)c3cccc4nonc34)cc2c1", "inhibition": "-5.89%"},
      {"smiles": "CCN1CCN(C(c2cccnc2)c2cc(Cl)c3cccnc3c2O)CC1", "note": "(configuration not stated)", "inhibition": "-29.1%"},
      {"smiles": "O=C(COC(=O)Cn1[nH]c(=O)c2ccccc2c1=O)Nc1c(Cl)cccc1C(F)(F)F", "inhibition": "4.65%"},
      {"smiles": "Cc1onc(-c2ccccc2Cl)c1C(=O)OCC(=O)c1ccccc1", "inhibition": "12.5%"},
      {"smiles": "CN1CCN(C2Cc3ccc(Cl)cc3Sc3ccc(F)cc32)CC1", "note": "(configuration not stated)", "inhibition": "104% (active)"},
      {"smiles": "NS(=O)(=O)c1ccc(NC2=CC(c3ccc(F)cc3)N(c3ccc(S(N)(=O)=O)cc3)C2=O)cc1", "note": "(configuration not stated)", "inhibition": "15.1%"},
      {"smiles": "CN(NC(=O)c1ccccc1)c1nc2ccccc2nc1C(F)(F)F", "inhibition": "-26.7%"},
      {"smiles": "COc1ccc(CN(C)C(C)C(=O)NC2CCCc3ccccc32)cc1", "note": "(configuration not stated)", "inhibition": "8.59%"},
      {"smiles": "COCCC(=O)N1CCC(Oc2ccc(C(=O)NCc3ccon3)cc2)CC1", "inhibition": "-4.68%"},
      {"smiles": "CCOc1cc(N2CCOCC2)c(OCC)cc1NC(=O)COc1cccc2cccnc12", "inhibition": "88.8% (active)"},
      {"smiles": "CCCOc1ccc(C(=O)CCC(=O)OC(C)C(=O)Nc2ccc(NC(C)=O)cc2)cc1", "note": "(configuration not stated)", "inhibition": "-18.6%"},
      {"smiles": "C[C@H](NC(=O)c1nc[nH]c1C(=O)NCC(=O)OC(C)(C)C)c1ccccc1", "inhibition": "24.4%"},
      {"smiles": "CCOc1ccccc1NC(=O)Cn1nnc(C(=O)NCc2cccs2)c1N", "inhibition": "84.9% (active)"},
      {"smiles": "COc1ccc(NC(=O)Cn2ncn3c(cc4ccccc43)c2=O)c(OC)c1OC", "inhibition": "30%"},
      {"smiles": "CN(CC(=O)Nc1c(Cl)cccc1Cl)C(=O)c1ccncc1", "inhibition": "8.69%"},
      {"smiles": "C/C(CC(=O)Nc1ccc(N(C)C)cc1)=N\\NC(=O)c1ccccc1F", "inhibition": "-40.2%"},
      {"smiles": "CCN(CC)c1ccc(/C=N/NC(=O)c2cnccn2)c(O)c1", "inhibition": "72.3% (active)"},
      {"smiles": "CCN(CC)c1ccc(/C=N/NC(=O)CNC(=O)c2cccnc2)cc1", "inhibition": "5.51%"},
      {"smiles": "C=CCn1c(C)cc(C2=NNC(=NCC)SC2)c1C", "inhibition": "105% (active)"},
      {"smiles": "O=C(CNCc1ccc(F)cc1)Nc1ccccc1-c1ccccc1", "inhibition": "16.3%"},
      {"smiles": "CCN(CC)CCNCc1ccc(OCc2ccc(Cl)nc2)c(OC)c1", "inhibition": "-27.5%"},
      {"smiles": "COc1ccc2nc(N3CCCC(O)C3)c(C#N)cc2c1", "note": "(configuration not stated)", "inhibition": "-114%"},
      {"smiles": "OCCN1CCN(C(=S)c2ccc(-c3ccccc3)cc2)CC1", "inhibition": "88% (active)"},
      {"smiles": "Cc1ccc(CN2CCNC(=O)C2CC(=O)NCc2csc(C(C)C)n2)cc1", "note": "(configuration not stated)", "inhibition": "9.72%"}
    ]}
  ]
}
